Values joined by “and” are separate entries in the source; they are usually repeats but may differ in a detail not shown here. Identical values can stand only once. Active and inactive are the calls of the source. A call without a number means that no potency is given here. Unless noted, the call rests on the fitted dose curve; in most records, active means well fitted curve in the direction sought with a large enough effect; inconclusive means small, poorly fitted or top-dose-only effect, or another doubt; inactive means no such curve, though single readings can be large; an effect the other way counts as inactive or inconclusive.
Legend:
[1] = Nrf2 qHTS screen for inhibitors: Validation (AID 493153; active means well fitted inhibition curve with a large enough effect in the main read-out, with a control signal flat, not every such curve was filed as active; inconclusive means small, poorly fitted or top-dose-only effect, or effect the other way, or a change in a side signal; inactive means no such curve, though single readings can be large or run the other way); details: Potency: luciferase luminescence; viability change: measured here: cytotoxicity max response
Procedure, shortened: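 A549 ARE_Fluc, 5% FBS OPTI-MEM; cpd titration, 18-24 h, 37°C/5% CO2. Read 1: CellTiter-Fluor (Ex 405/Em 525), cytotox. Read 2: luciferase lum, Nrf2 activity.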

[2] = qHTS for Inhibitors of Cell Surface uPA Generation: Validation Assay (AID 493164);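 further: RAW 264.7 macrophage cells exposed to compound for 18 h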
Procedure, shortened: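 ATP-Lite luminescence read-out: ATP remains high when uPA activity-dependent LF translocation into the cytoplasm is blocked. RAW 264.7 cells, 18 h compound exposure at 37 C; 7-point titration, 2.45 nM to 38.3 uM final.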

[3] = molecular target: Peptidyl-prolyl cis-trans isomerase NIMA-interacting 1 (Homo sapiens) (UniProt Q13526); assay: qHTS Validation Assay to Find Inhibitors of Pin1 (AID 504536; active means well fitted inhibition curve with a large enough effect in the polarisation, with a control signal flat, not every such curve was filed as active; inconclusive means small, poorly fitted or top-dose-only effect, or effect the other way; the % refers to the polarisation)
Procedure, shortened: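 Fluorescence polarization competition: compounds (titration) displace HiFluor-488-labeled Pin1-1b peptide from Pin1 (0.3 uM final) in pH 7.5 HEPES buffer with DTT, 10 min at room temperature; %Activity normalized to no-enzyme wells, curves fitted.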

[4] = molecular target: Phosphoglycerate kinase, glycosomal (Trypanosoma brucei brucei) (UniProt P07378); assay: qHTS Validation Assay to Find Inhibitors of Phosphoglycerate Kinase (AID 504547)
Procedure, shortened: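 Compounds are pinned into the substrate/PGK mixture, and GAPDH (100nM final) is added to start the reaction by producing 1,3-BPG. After 60 minutes at room temperature, Kinase-Glo Plus is added and luminescence is measured 10 minutes later.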

[5] = molecular target: phosphoglycerate mutase (Leishmania major) (UniProt Q4Q090); assay: qHTS Validation Assay to Find Inhibitors of Phosphoglycerate Mutase (AID 504548); further: series mostly up to about 58 µM
Procedure, shortened: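 Lm PGAM at 1.25 nM final with substrate in 100 mM TEA pH 7.6, 5 mM MgCl2, 0.01% Tween-20; 45 min at room temperature. Kinase-GloPlus added, 10 min, end-point luminescence read.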

[6] = molecular target: Ubiquitin carboxyl-terminal hydrolase 1 (Homo sapiens) (UniProt O94782); assay: Inhibitors of USP1/UAF1: Pilot qHTS (AID 504865); further: nearly all actives have a fitted effect of over 35% in size; further: potency means the concentration at half of the fitted maximal effect
Procedure, shortened: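 1nM USP1/UAF1 + cpd, 15 min RT; start w/ Ub-Rho 150nM final; kinetic FL 480/540 nm, 6 reads q60 s. Buffer 50mM HEPES pH 7.8, 0.5mM EDTA, 1mM TCEP, 0.01% Tween-20, 0.1 mg/ml BSA.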

[7] = qHTS for Inhibitors of ATXN expression: Validation of Cytotoxic Assay (AID 588349)
Procedure, shortened: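 Titrated compounds are added to cultured HEK293 cells, which are then held at 37 degrees C for 72 hr; loss of intracellular ATP, measured with CellTiter Glo, indicates toxicity.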

[8] = qHTS for Inhibitors of ATXN expression: Validation (AID 588378); further: series mostly up to about 57 µM; nearly all actives have a fitted effect of over 75% in size
Procedure, shortened: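 Cells: HEK293-ATXN2-FFLuc, phenol-red free DMEM, 2 h attachment. Compound pin-transfer, 24 h, 37 degrees C, 5% CO2. CellTiter-Fluor 30 min, Ex405/Em525; Bright-Glo 5 min, luminescence 2 s exposure.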

[9] = Validation screen for small molecules that induce DNA re-replication in SW480 colon adenocarcinoma cells (AID 504364)
Procedure, shortened: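 Image-based qHTS: compounds were incubated with SW480 cells for 48 hr, nuclei stained with Hoechst, and per-nucleus fluorescence intensity scanned to flag cells with excess DNA content.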

[10] = molecular target: Estrogen receptor (Homo sapiens) (UniProt P03372); assay: qHTS assay for small molecule antagonists of estrogen receptor alpha signaling (AID 588513; active means well fitted curve in the direction sought with a large enough effect in the signal ratio, with a control signal flat, not every such curve was filed as active; inconclusive means small, poorly fitted or top-dose-only effect, or effect the other way, or a change in a side signal; inactive means no such curve, though single readings can be large or run the other way; the % refers to the signal ratio; further: potency means the concentration at half of the fitted maximal effect)
Procedure, shortened: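 Beta-lactamase reporter, antagonist mode, HEK 293 GripTite cells; 0.5nM E2 stimulus, 18 h, 37 C; CCF4 dye 2 h RT; fluorescence. IC50 and efficacy from Hill fits, normalized to E2 and DMSO.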

[11] = molecular target: Estrogen receptor (Homo sapiens) (UniProt P03372); assay: qHTS assay for small molecule agonists of estrogen receptor alpha signaling (AID 588514; calls by dose curve; further: nearly all actives have a fitted effect of over 70% in size)
Procedure, shortened: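 Efficacy is expressed against 20 nM 17-beta-estradiol (100%) and DMSO basal (0%); EC50 from Hill equation. Assay: beta-lactamase reporter in ER-alpha-UAS-bla HEK 293 cells, 18 h compound incubation, CCF4 detection.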

[12] = molecular target: Glucocorticoid receptor (Homo sapiens) (UniProt P04150); assay: qHTS assay for small molecule agonists of glucocorticoid receptor signaling (AID 588532; active means well fitted curve in the direction sought with a large enough effect in the signal ratio, with a control signal flat; inconclusive means small, poorly fitted or top-dose-only effect, or a change in a side signal; inactive means no such curve, though single readings can be large or run the other way; the % refers to the signal ratio); details: HeLa MMTV-bla, beta-lactamase ratio, agonist, 18 h; stronger effect = higher value; percent of dexamethasone control, DMSO zero
Procedure, shortened: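 HeLa GRE-bla reporter cells; 18 h compound exposure at 37 C; 2 h CCF4 loading at room temperature; fluorescence at 460 and 530 nm; EC50 by Hill equation.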

[13] = molecular target: Glucocorticoid receptor (Homo sapiens) (UniProt P04150); assay: qHTS assay for small molecule antagonists of glucocorticoid receptor signaling (AID 588533; active means well fitted inhibition curve with a large enough effect in the signal ratio, with a control signal flat, not every such curve was filed as active; inconclusive means small, poorly fitted or top-dose-only effect, or effect the other way, or a change in a side signal; the % refers to the signal ratio;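 further: cells stimulated with 2 nM dexamethasone as agonist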)
Procedure, shortened: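 Antagonist-mode qHTS: compound titrations added to GRE-bla HeLa cells, then dexamethasone 2 nM final; 18 h, 37 C. CCF4 FRET fluorescence normalized to dexamethasone and DMSO; IC50 from Hill fit.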

[14] = molecular target: Peroxisome proliferator-activated receptor gamma (Homo sapiens) (UniProt P37231); assay: qHTS assay for small molecule agonists of peroxisome proliferator-activated receptor gamma signaling (AID 588536; active means well fitted curve in the direction sought with a large enough effect in the signal ratio, with a control signal flat, not every such curve was filed as active; inconclusive means small, poorly fitted or top-dose-only effect, or effect the other way, or a change in a side signal; inactive means no such curve, though single readings can be large or run the other way; the % refers to the signal ratio)
Procedure, shortened: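 Cells were plated and held 6–6.5 h at 37 C, then compounds were added as a titration series. After a further 16 h, CCF4 dye was loaded for 2 h at room temperature and emission at 460/530 nm recorded.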

[15] = molecular target: DNA dC->dU-editing enzyme APOBEC-3G (Homo sapiens) (UniProt Q9HC16); assay: qHTS for inhibitors of Vif-A3G interactions: Validation (AID 588379)
Procedure, shortened: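 Yellow fluorescence (Ex 488, Em 500-530) of Vif-coexpressing HeLa A3G-eYFP cells, scanned by Acumen cytometer, reports blocked A3G degradation. Cells plated at 700/well overnight at 37 deg C before compound addition, then a further overnight compound incubation at 37 deg C.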

[16] = qHTS assay for small molecule antagonists of peroxisome proliferator-activated receptor delta signaling (AID 588535; active means well fitted inhibition curve with a large enough effect in the signal ratio, with a control signal flat, not every such curve was filed as active; inconclusive means small, poorly fitted or top-dose-only effect, or effect the other way, or a change in a side signal; inactive means no such curve, though single readings can be large or run the other way; the % refers to the signal ratio;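 on max response: cells co-treated with a PPAR-delta agonist as stimulator during compound exposure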); details: HEK293T PPARd-UAS-bla, beta-lactamase FRET ratio, 18 h; 460 nm channel
Procedure, shortened: (§1)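 Fluorescence from CCF4-loaded GeneBLAzer PPAR-delta-UAS-bla HEK293T cells (2 hrs RT loading) quantified reporter inhibition after an 18 hr, 37 C compound exposure across a titration.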

[17] = molecular target: Peroxisome proliferator-activated receptor delta (Homo sapiens) (UniProt Q03181); assay: as above
Procedure, shortened: as §1

[18] = molecular target: Bile acid receptor (Homo sapiens) (UniProt Q96RI1); assay: qHTS assay for small molecule antagonists of farnesoid X receptor signaling (AID 588526; calls by dose curve)
Procedure, shortened: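 Antagonist mode: titrated compounds tested against chenodeoxycholic acid stimulation (normalized to 50 uM CDCA and DMSO) in GeneBLAzer HEK293T cells for 16 h. Beta-lactamase read by CCF4 fluorescence; IC50 from Hill fits.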

Sequence of Glucocorticoid receptor (Homo sapiens) (P04150 whole entry, looked up): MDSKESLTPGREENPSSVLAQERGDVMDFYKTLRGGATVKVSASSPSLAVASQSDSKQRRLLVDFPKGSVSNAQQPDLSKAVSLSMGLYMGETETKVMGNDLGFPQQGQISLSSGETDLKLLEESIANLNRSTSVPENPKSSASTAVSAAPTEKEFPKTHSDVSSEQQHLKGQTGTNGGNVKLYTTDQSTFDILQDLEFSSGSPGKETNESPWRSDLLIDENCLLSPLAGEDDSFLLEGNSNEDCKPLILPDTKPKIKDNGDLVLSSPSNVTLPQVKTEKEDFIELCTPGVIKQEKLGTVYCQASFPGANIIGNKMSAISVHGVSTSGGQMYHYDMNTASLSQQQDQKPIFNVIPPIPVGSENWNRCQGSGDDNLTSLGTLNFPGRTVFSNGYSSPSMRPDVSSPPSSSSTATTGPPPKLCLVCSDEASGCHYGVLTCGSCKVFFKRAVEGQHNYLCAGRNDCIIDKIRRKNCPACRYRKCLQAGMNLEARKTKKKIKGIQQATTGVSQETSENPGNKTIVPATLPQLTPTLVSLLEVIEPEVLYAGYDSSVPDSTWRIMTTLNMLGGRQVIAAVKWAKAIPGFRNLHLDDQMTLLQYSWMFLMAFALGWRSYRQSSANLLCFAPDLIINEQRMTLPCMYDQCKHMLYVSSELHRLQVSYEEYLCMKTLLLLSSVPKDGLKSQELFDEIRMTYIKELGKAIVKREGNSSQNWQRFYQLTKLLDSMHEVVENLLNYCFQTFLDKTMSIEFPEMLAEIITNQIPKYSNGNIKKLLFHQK
Sequence of DNA dC->dU-editing enzyme APOBEC-3G (Homo sapiens) (Q9HC16 whole entry, looked up): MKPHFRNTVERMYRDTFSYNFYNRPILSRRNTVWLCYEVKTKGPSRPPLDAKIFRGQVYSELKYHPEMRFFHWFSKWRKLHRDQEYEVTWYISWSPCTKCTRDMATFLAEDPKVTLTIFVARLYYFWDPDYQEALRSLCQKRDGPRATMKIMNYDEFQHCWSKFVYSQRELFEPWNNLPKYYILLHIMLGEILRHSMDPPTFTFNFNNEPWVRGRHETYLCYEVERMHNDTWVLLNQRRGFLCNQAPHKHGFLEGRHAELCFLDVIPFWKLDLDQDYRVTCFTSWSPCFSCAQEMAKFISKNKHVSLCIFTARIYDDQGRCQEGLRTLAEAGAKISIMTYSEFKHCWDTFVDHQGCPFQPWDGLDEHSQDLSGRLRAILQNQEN
Sequence of Ubiquitin carboxyl-terminal hydrolase 1 (Homo sapiens) (O94782 whole entry, looked up): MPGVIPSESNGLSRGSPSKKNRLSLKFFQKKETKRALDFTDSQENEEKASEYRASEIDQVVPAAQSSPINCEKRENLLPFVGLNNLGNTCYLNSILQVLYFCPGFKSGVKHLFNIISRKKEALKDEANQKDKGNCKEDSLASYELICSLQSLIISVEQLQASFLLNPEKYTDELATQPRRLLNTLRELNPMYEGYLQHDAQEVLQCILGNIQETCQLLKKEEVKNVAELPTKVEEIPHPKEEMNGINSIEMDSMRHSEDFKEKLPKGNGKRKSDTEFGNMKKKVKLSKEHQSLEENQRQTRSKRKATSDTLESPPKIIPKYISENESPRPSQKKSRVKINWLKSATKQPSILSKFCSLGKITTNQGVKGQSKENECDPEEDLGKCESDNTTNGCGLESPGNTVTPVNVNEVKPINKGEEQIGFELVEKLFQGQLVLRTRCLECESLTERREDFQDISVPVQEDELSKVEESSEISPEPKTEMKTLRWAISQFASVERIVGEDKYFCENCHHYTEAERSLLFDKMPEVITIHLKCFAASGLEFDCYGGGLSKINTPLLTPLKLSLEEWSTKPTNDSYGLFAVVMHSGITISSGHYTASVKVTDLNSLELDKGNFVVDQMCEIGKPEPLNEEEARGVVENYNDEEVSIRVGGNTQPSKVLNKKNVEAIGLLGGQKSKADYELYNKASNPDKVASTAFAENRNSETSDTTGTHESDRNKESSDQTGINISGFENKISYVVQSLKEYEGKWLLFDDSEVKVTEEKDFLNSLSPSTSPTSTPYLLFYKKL
Sequence of Peroxisome proliferator-activated receptor delta (Homo sapiens) (Q03181 whole entry, looked up): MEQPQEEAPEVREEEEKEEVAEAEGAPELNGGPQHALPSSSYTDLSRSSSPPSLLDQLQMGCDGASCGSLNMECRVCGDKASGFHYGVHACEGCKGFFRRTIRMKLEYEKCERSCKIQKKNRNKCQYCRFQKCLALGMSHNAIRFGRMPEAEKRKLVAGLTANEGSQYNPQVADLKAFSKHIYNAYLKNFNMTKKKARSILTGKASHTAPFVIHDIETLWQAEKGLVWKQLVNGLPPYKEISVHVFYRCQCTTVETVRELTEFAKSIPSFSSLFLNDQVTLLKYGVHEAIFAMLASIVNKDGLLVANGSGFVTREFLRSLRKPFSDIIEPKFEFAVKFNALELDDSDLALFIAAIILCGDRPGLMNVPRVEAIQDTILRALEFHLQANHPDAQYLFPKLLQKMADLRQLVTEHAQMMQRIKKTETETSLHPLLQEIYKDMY
Sequence of Peroxisome proliferator-activated receptor gamma (Homo sapiens) (P37231 whole entry, looked up): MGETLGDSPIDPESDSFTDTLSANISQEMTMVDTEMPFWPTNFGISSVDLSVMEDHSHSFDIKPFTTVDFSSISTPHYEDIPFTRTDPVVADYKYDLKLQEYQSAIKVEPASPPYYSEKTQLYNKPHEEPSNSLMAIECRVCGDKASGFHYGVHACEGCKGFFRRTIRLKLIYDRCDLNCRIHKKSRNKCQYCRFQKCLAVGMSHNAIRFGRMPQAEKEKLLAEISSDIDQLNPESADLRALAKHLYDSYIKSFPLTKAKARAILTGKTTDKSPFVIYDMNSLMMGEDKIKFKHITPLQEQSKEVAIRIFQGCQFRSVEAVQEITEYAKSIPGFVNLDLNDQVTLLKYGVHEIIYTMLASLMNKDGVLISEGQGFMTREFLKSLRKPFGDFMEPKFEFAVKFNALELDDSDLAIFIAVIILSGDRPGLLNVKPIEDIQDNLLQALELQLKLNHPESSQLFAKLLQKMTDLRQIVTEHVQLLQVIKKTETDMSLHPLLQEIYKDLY
Sequence of Bile acid receptor (Homo sapiens) (Q96RI1 whole entry, looked up): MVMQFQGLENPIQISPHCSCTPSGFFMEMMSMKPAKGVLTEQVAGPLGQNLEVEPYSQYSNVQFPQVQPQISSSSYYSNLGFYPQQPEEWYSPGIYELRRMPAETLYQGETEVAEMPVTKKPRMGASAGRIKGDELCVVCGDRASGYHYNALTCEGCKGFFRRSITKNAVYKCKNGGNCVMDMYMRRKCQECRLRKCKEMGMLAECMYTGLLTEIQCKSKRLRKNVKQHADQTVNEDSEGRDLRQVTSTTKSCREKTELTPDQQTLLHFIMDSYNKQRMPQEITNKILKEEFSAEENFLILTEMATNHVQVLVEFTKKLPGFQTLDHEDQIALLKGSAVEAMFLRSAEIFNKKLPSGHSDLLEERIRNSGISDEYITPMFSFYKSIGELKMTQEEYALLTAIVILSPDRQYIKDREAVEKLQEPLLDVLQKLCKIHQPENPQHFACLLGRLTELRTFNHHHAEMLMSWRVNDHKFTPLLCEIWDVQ
Sequence of Estrogen receptor (Homo sapiens) (P03372 whole entry, looked up): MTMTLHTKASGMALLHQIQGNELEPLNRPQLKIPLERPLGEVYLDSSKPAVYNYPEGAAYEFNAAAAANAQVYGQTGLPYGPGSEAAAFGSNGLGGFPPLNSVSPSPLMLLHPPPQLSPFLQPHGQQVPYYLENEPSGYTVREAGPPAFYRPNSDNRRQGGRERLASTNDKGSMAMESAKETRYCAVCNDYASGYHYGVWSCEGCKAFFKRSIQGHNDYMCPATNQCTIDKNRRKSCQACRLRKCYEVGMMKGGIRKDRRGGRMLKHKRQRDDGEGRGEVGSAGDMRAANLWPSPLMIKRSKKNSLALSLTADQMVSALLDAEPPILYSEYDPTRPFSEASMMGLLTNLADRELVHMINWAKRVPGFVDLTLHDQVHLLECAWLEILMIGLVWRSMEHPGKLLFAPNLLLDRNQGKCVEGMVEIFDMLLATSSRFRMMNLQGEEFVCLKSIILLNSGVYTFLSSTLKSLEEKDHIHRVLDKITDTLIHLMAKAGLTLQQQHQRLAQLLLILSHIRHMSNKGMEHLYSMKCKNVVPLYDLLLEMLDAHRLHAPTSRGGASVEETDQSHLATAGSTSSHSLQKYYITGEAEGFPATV
Sequence of Peptidyl-prolyl cis-trans isomerase NIMA-interacting 1 (Homo sapiens) (Q13526 whole entry, looked up): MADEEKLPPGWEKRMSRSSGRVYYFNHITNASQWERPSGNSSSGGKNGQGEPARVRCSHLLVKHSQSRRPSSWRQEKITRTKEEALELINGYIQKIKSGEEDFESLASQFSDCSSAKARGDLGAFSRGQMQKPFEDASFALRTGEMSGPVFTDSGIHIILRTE
Sequence of phosphoglycerate mutase (Leishmania major) (Q4Q090 1-553): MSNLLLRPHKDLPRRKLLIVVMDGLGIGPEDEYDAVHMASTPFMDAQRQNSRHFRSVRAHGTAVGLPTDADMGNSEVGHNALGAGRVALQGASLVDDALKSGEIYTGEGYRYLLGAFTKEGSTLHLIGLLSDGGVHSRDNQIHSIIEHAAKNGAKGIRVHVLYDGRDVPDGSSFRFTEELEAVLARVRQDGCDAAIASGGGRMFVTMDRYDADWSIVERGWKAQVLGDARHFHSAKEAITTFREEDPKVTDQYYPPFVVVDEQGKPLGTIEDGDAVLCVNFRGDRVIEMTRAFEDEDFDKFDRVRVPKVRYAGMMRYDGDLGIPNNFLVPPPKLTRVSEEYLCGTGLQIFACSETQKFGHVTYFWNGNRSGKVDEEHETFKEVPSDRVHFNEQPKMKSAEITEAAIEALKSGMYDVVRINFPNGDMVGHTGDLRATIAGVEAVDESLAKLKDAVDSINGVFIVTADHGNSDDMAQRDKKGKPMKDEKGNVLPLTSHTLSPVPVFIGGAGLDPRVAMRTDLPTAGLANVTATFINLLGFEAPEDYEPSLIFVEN

## NC(=O)c1ccc2[nH]ccc2c1
[1]
  Potency: inactive
  viability change: -7.5%
[2]
  outcome: inactive
[3]
  outcome: inactive
[4]
  Potency: inactive
[5]
  outcome: inactive
[6]
  Potency: inactive
[7]
  Potency: inactive
[8]
  Potency: inactive

## NC(=O)c1cccnc1
[6]
  Potency: inactive

## CCOc1cc(N)c(Cl)cc1C(=O)NCC1CN(Cc2ccc(F)cc2)CCO1 (stereo not drawn)
[6]
  Potency: inactive

## O=NN(CCCl)C(=O)NC1CCCCC1
[6]
  Potency: inactive

## CCN(CC)CC#CCOC(=O)C(O)(c1ccccc1)C1CCCCC1 (stereo not drawn)
[1]
  Potency: inactive
  viability change: -11.3%
[2]
  outcome: inactive
[9]
  outcome: inactive
[3]
  outcome: inactive
[4]
  Potency: inactive
[5]
  outcome: inactive
[6]
  Potency: inactive
[8]
  Potency: inactive

## OC(Cn1cncn1)(Cn1cncn1)c1ccc(F)cc1F
[6]
  Potency: inactive
[10]
  Potency: inactive
[11]
  outcome: inactive
[12]
  activation: 0.0878% (inactive)
[13]
  outcome: inactive
[14]
  outcome: inactive

## O=C(N[C@H](CO)[C@H](O)c1ccc([N+](=O)[O-])cc1)C(Cl)Cl
[6]
  Potency: inactive
[15]
  outcome: inactive
[10]
  Potency: inactive
[16]
  max response: -4.34% and 5.8%
[17]
  outcome: inactive
[14]
  outcome: inactive

## CCOC(=O)c1ccc(OC(=O)CCCCCN=C(N)N)cc1
[6]
  Potency: inactive
[15]
  outcome: inactive

## COc1c(N2CCNC(C)C2)c(F)cc2c(=O)c(C(=O)O)cn(C3CC3)c12 (stereo not drawn)
[6]
  Potency: inactive

## CN(C)c1ccc(C(=C2C=CC(=[N+](C)C)C=C2)c2ccc(N(C)C)cc2)cc1
[6]
  Potency: 20 µM (active) and 22.4 µM (active)
[10]
  Potency: 28.2 µM [inconclusive] (active)
[12]
  activation: -0.396% (inactive) and -10.9% (inactive)

## NC(N)=NC(N)=NCCc1ccccc1
[6]
  Potency: inactive
[10]
  Potency: inactive
[11]
  outcome: inactive
[12]
  activation: 10% (inactive) and -5.38% (inactive)
[16]
  max response: -11.9% and 9.95%
[17]
  outcome: inactive
[14]
  outcome: inactive

## O=C(O)c1cc(=O)[nH]c(=O)[nH]1
[6]
  Potency: inactive
[10]
  Potency: inactive
[12]
  activation: -4.81% (inactive)
[14]
  outcome: inactive

## S=P(N1CC1)(N1CC1)N1CC1
[6]
  Potency: inactive
[10]
  Potency: inactive
[18]
  outcome: inactive
[12]
  activation: -9.54% (inactive)
[13]
  outcome: inactive
[16]
  max response: 6.13%
[17]
  outcome: inactive
[14]
  outcome: inactive

## COc1cc([C@@H]2c3cc4c(cc3[C@H](O)[C@H]3COC(=O)[C@H]23)OCO4)cc(OC)c1OC
[15]
  outcome: inactive

## Cc1noc(NS(=O)(=O)c2ccc(N)cc2)c1C
[6]
  Potency: inactive
[15]
  outcome: inactive
[10]
  Potency: inactive
[11]
  outcome: inactive
[18]
  outcome: inactive
[16]
  max response: 23.8% and 11.7%
[17]
  outcome: inactive
[14]
  outcome: inactive

## CC(C)Cn1cnc2c(N)nc3ccccc3c21
[6]
  Potency: inactive

## C[C@]12C=CC(=O)C=C1CC[C@@H]1[C@@H]2C(=O)C[C@@]2(C)[C@H]1CC[C@]2(O)C(=O)CO
[6]
  Potency: inactive
[10]
  Potency: inactive
[11]
  outcome: inactive
[14]
  outcome: inactive

## CCN(C)C(=O)Oc1cccc([C@H](C)N(C)C)c1
[6]
  Potency: inactive

Reference: PubChem BioAssay (NCATS)
